Measured values reported in publication PMC5540273 (PLoS ONE, 2017).

Columns and labels:
Conditions in all cases: concentration: 1 μM, replicates: in singlicate; n = 1
CHEK1 = test system: CHEK1
CHEK2 = test system: CHEK2
CIT = test system: CIT
CLK1 = test system: CLK1
CLK2 = test system: CLK2
CLK3 = test system: CLK3
CLK4 = test system: CLK4
CSF1R-autoinhibited = test system: CSF1R-autoinhibited
CSF1R = test system: CSF1R
CSK = test system: CSK
CSNK1A1L = test system: CSNK1A1L
CSNK1A1 = test system: CSNK1A1
CSNK1D = test system: CSNK1D
CSNK1E = test system: CSNK1E
CSNK1G1 = test system: CSNK1G1
CSNK1G2 = test system: CSNK1G2
CSNK1G3 = test system: CSNK1G3
CSNK2A1 = test system: CSNK2A1
CSNK2A2 = test system: CSNK2A2
CTK = test system: T1, CTK
T1 construct: gene MATK
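Note: KINOMEscan kinase panel screen.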

| SMILES | %Inh (CHEK1) [%] | %Inh (CHEK2) [%] | %Inh (CIT) [%] | %Inh (CLK1) [%] | %Inh (CLK2) [%] | %Inh (CLK3) [%] | %Inh (CLK4) [%] | %Inh (CSF1R-autoinhibited) [%] | %Inh (CSF1R) [%] | %Inh (CSK) [%] | %Inh (CSNK1A1L) [%] | %Inh (CSNK1A1) [%] | %Inh (CSNK1D) [%] | %Inh (CSNK1E) [%] | %Inh (CSNK1G1) [%] | %Inh (CSNK1G2) [%] | %Inh (CSNK1G3) [%] | %Inh (CSNK2A1) [%] | %Inh (CSNK2A2) [%] | %Inh (CTK) [%] |
| --- | --- | --- | --- | --- | --- | --- | --- | --- | --- | --- | --- | --- | --- | --- | --- | --- | --- | --- | --- | --- |
| COc1cc(Nc2nccc(N3CCC(NC(=O)c4cccc(NC(C)=O)c4)C3)n2)cc(OC)c1OC (centres unmarked) [GSK1379754] | 0 | 19 | 23 | 10 | 3 | 0 | 13 | 0 | 38 | 0 | 4 | 6 | 0 | 0 | 4 | 0 | 8 | 17 | 65 | 0 |
| COc1ccc(COc2cc(-n3cnc4ccccc43)sc2C(N)=O)cc1 [GSK1024304] | 0 | 0 | 29 | 27 | 48 | 17 | 12 | 0 | 4 | 0 | 13 | 0 | 0 | 30 | 11 | 5 | 22 | 4 | 13 | 0 |
| NCC(NC(=O)c1cc(-c2cn[nH]c2)c(-c2ccnc3[nH]ccc23)s1)c1ccccc1.O=C(O)C(F)(F)F.O=C(O)C(F)(F)F (centres unmarked) [GSK1325775] | 37 | 86 | 96.6 | 74 | 68 | 70 | 66 | 0 | 26 | 10 | 87 | 93.3 | 91.9 | 99.4 | 55 | 90 | 81 | 15 | 33 | 0 |
| [2H]C([2H])(c1cccc(C(F)(F)F)c1C)n1ccn2c(=O)nc(N3CCOCC3)cc12 [GSK2336394] | 0 | 0 | 11 | 20 | 0 | 14 | 12 | 0 | 0 | 0 | 16 | 0 | 19 | 12 | 9 | 0 | 19 | 0 | 0 | 0 |
| O=C(NCCNc1ccnc(Nc2ccc(F)cc2)n1)Nc1ccccc1F [GSK1379880] | 11 | 0 | 47 | 24 | 0 | 2 | 0 | 0 | 9 | 0 | 16 | 0 | 11 | 9 | 1 | 0 | 16 | 0 | 3 | 0 |
| CC(C)Oc1ccc2c(-c3ccnc(Nc4ccc(N5CCN(C)CC5)cc4)n3)cnn2n1 [GW696155] | 0 | 67 | 98.7 | 97 | 96.8 | 1 | 93.7 | 58 | 65 | 34 | 0 | 46 | 37 | 28 | 28 | 0 | 19 | 94.6 | 98.9 | 0 |
| Fc1ccc(-c2nn3c(OCC(F)(F)F)cccc3c2-c2ccncc2)cc1 [GW514784] | 0 | 30 | 99.1 | 2 | 0 | 0 | 0 | 36 | 0 | 0 | 35 | 92.9 | 96.4 | 99 | 0 | 0 | 16 | 0 | 0 | 0 |
| Cl.Oc1cccc(Nc2ccnc3cc(-c4ccncc4)ccc23)c1 [GW494601] | 0 | 42 | 68 | 9 | 0 | 0 | 33 | 41 | 91.9 | 65 | 42 | 55 | 28 | 45 | 40 | 0 | 22 | 0 | 0 | 0 |
| N#Cc1c(N2CCOCC2)sc(-c2ccn[nH]2)c1-c1ccc(Cl)cc1 | 15 | 15 | 24 | 6 | 0 | 16 | 0 | 8 | 34 | 17 | 0 | 17 | 0 | 15 | 0 | 0 | 10 | 34 | 14 | 3 |
| Cc1nnc(-c2ccc3occ(-c4ccc(C(C)O)cc4)c3c2)o1 (centres unmarked) | 13 | 15 | 11 | 31 | 2 | 6 | 33 | 6 | 1 | 3 | 0 | 14 | 0 | 7 | 0 | 9 | 0 | 25 | 53 | 0 |
